SW480 rerep = induces DNA re-replication in SW480 colon adenocarcinoma cells; SW480 DNA re-replication, Hoechst DNA content imaging, 48 h; Potency, µM (series often up to 46.1 µM), usual class: activators; 340,000 compounds, 1.8% hits; AID 624297; further: nearly all actives have a fitted effect of over 55% in size
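Readout is total intensity of Hoechst-stained nuclei, excited at 405 nm and collected at 500-530 nm. Compound treatment lasted 48 hr at 37 C in 5% CO2 before staining.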
HT1080NT lethal = kills 2HG-producing HT-1080-NT fibrosarcoma cells; Potency, µM (highest dose often 46.1 µM), hits mostly cytotoxic; 360,000 compounds, 1.6% hits; HT-1080-NT fibrosarcoma viability, CellTiter-Glo ATP luminescence, 48 h; AID 686970;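 further: NT is the 2HG producing partner of a matched IDH1 knockdown line; nearly all actives have a fitted effect of over 55% in size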
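Read-out is CellTiter-Glo luminescence after 10 minutes at room temperature, following 48 hours' compound treatment of HT-1080-NT cells (750 cells/well, RPMI, 5% FBS, 37 degrees C).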
MCF10A rerep = inducers of DNA re-replication in MCF 10A breast cells; Potency, µM (top dose mostly 46.1 µM), hits mostly activators; AID 624296; MCF 10A DNA re-replication, Hoechst nuclear intensity, 48 h; 350,000 compounds, 2.9% hits; further: nearly all actives have a fitted effect of over 50% in size
HT1080 IDH1KD tx = kills HT-1080 cells with IDH1 knockdown. 360,000 compounds, 2% hits. Potency, µM (highest dose often 46.1 µM), actives largely listed as cytotoxic. AID 686971. HT-1080 IDH1 knockdown viability, ATP luminescence, 48 h
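Knockdown cells (IDH1KD HT-1080) received compounds 2 h after plating at 750 cells/well and were kept 48 h at 37 °C in 5% FBS RPMI. A CellTiter-Glo luminescence read gave % activity for curve fitting.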
KB-V1 cytotox = kills drug-selected multidrug resistant KB-V1 cells; KB-V1 MDR cells viability, CellTiter-Glo, 72 h; Potency, µM (top dose mostly 46.1 µM), most hits filed as cytotoxic; 400,000 compounds, 3.4% hits; AID 1347076; further: nearly all actives have a fitted effect of over 60% in size
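Compound-treated KB-V1 multidrug-resistant cells, 72 h, 37 degrees C; viability by CellTiter-Glo. Fitted qHTS curves give the values.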
KB-3-1 cytotox = KB-3-1 parental cell cytotoxicity. KB-3-1 viability, CellTiter-Glo ATP luminescence, 72 h. Potency, µM (titrated, usually from 46.1 µM), hits mostly cytotoxic. 400,000 compounds, 1.4% hits. AID 1347075; further: nearly all actives have a fitted effect of over 60% in size
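Multi-concentration cytotoxicity screen in KB-3-1 cells grown in DMEM lacking phenol red with 10% FBS. After 72 h at 37 °C with compound, ATP-dependent luminescence was recorded.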
A number is an active result; 0 = inactive; ? = inconclusive; - = not tested or not shown; [ ] = remark or other dose. A selection: hits, their analogues and other compounds. The true share with any hit is near 7.9%. The call rests on the fitted dose curve; in most records, active means well fitted curve in the direction sought with a large enough effect; inconclusive means small, poorly fitted or top-dose-only effect, or another doubt; inactive means no such curve, though single readings can be large; an effect the other way counts as inactive or inconclusive.

SMILES | SW480 rerep | HT1080NT lethal | MCF10A rerep | HT1080 IDH1KD tx | KB-V1 cytotox | KB-3-1 cytotox
Brc1ccc(CNc2ccc3ncccc3c2)cc1 | 0 | 0 | 14.6µM | 0 | ? | ?
O=C(Nc1ccccc1C(=O)NC1CCCCC1)c1ccccc1 | 0 | 0 | 0 | 0 | 0 | 0
COc1ccc(S(=O)(=O)Nc2ccc3oc4c(c3c2)C(=O)CC(C)(C)C4)cc1 | - | - | - | - | 18µM | ?
CCN(C(=O)Cn1ncc2c(=O)oc3ccccc3c21)c1ccccc1F | - | - | - | - | 0 | 0
CCCCCC(=O)N1C[C@H](O)[C@@H](n2cc(-c3ccc(F)cc3)nn2)C[C@@H]1c1ccc(Cl)cc1 | - | ? | - | ? | 0 | ?
CC(C)(Cc1ccc(O)cc1)NC(=O)SCc1ccccc1 | 0 | 0 | 0 | 0 | 0 | 0
CCOc1cc(S(=O)(=O)Nc2ccc(CC)cc2)ccc1Cl | 0 | ? | ? | ? | 15µM | ?
CCN1CCN(Cc2cccc(Oc3ccc(Cl)cc3)c2)CC1 | 16µM | ? | 16µM | ? | ? | 0
CCn1c(SCC(=O)N/N=C/C=C\c2ccccc2[N+](=O)[O-])nc2ccccc21 | 0 | 0 | 0 | 0 | 7.3µM | ?
CCn1c(=O)c2sccc2n2c(CCCC(=O)NCCc3ccc(S(N)(=O)=O)cc3)nnc12 | 0 | 0 | 0 | 0 | 0 | 0
COc1ccc(S(=O)(=O)Cc2ccc(C(=O)N3CCN(c4cccc(C)c4)C(C)C3)o2)cc1 (stereo not given) | 15µM | 2.6µM | 6.5µM | 12µM | 0 | 3.3µM
COc1cc(C(=O)N(Cc2ccccc2)c2cccc(C)c2)ccc1OCC(=O)N1CCOCC1 | - | 0 | - | 0 | ? | 0
CCOc1ccccc1OCC(=O)Nc1nnc(COC)s1 | 0 | 0 | 0 | 0 | 18µM | 0
CC1CCCN(c2ccc([N+](=O)[O-])cc2C(=O)c2ccccc2)C1 (stereo not given) | 4.11µM | ? | ? | 2.91µM | 0 | ?
CCN(c1ccc(OC)cc1)S(=O)(=O)c1c(C(=O)N2CCCCCC2)c(C)n(C)c1C | - | - | - | - | 0 | 0
O=C(CSc1ccc(-c2ccco2)nn1)NCc1ccccc1Cl | 0 | 0 | 0 | 0 | 21µM | 0
Cc1cccc(Cc2c(C)nc3nc(SCC(=O)NCc4ccc(F)cc4)nn3c2C)c1 | - | - | - | - | 0 | 0
CCOCCn1c(C)c(C(=O)OCC)c2cc(O)c3ccccc3c21 | 0 | 0 | 0 | 0 | 2.1µM | 0
COc1ccc(/C=C\C(=O)c2c(O)ccc3c(C)cc(=O)oc23)cc1 | 0 | ? | ? | ? | ? | 23µM
CCN1C[C@@H]2[C@@H]3C(=O)N(Cc4ccccc4)C(=O)[C@@H]3[C@](C)(C1=O)N2C(=O)c1ccc(Cl)cc1 | 0 | 0 | 0 | 0 | 0 | ?
COc1ccc(CCOC(=O)c2ccc(N)c([N+](=O)[O-])c2)cc1 | 0 | 0 | 0 | 0 | 0 | 0
COc1cc(OC)c(NS(=O)(=O)c2ccc3c(c2)NC(=O)CCS3)cc1Cl | - | - | - | - | ? | 18.4µM
CNC(=O)c1[nH]cnc1C(=O)N[C@@H](Cc1ccccc1)C(=O)OC(C)(C)C | 0 | 0 | 0 | 0 | 0 | 0
COc1ccc(S(=O)(=O)NCCc2cn3nc(C)c(C)nc3n2)cc1F | ? | 0 | ? | 0 | 0 | ?
Cc1ccc(-c2cc(C(=O)N3CCN(c4ncccn4)CC3)c3ccccc3n2)cc1 | 0 | ? | ? | ? | ? | 0
SMILES | SW480 rerep | HT1080NT lethal | MCF10A rerep | HT1080 IDH1KD tx | KB-V1 cytotox | KB-3-1 cytotox
Cc1nn(-c2ccc3ccccc3c2)c(=O)c2ccccc12 | 0 | 0 | 0 | 0 | 0 | 0
CC1CCCN(C(=O)CNS(=O)(=O)c2cccs2)C1 (stereo not given) | 0 | 0 | 0 | 0 | ? | 0
COc1cccc(NC(=O)Nc2nnc(Cc3ccccc3F)s2)c1 | 0 | 0 | 14.6µM | ? | ? | 0
COc1ccccc1OCC(=O)NC1CCCCCCC1 | 0 | 0 | 0 | 0 | 21µM | ?
O=C(NCc1cccc(C(F)(F)F)c1)c1cccc2c1C(=O)c1ccc(N3CCC(Cc4ccccc4)CC3)cc1S2(=O)=O | 0 | ? | 5.8µM | 0 | 0 | 0
CC12CCC(=O)N1C(C(=O)Nc1cc(Cl)ccc1N1CCCC1)CS2 (stereo not given) | 0 | 0 | 0 | 0 | 0 | 0
Cc1nn(C)c(C)c1/C=C(\C#N)S(=O)(=O)c1ccc(F)cc1 | - | 0 | - | 0 | 0 | 0
CCc1ccc(-n2c(=O)c3c(C)c(C)sc3n(CC(=O)NCc3ccc(C)cc3)c2=O)cc1 | - | - | - | - | 0 | 0
Cc1cc(C(=O)N/N=C\c2cc(C(C)(C)C)ccc2O)n[nH]1 | ? | ? | 0 | ? | 0 | ?
CNC(=O)C[C@@H]1C(=O)N(CCc2ccccc2)CC1(C)C | - | 0 | - | 0 | 0 | 0
O=C(COC(=O)c1c(F)cccc1F)NC(=O)NCc1ccccc1 | - | 0 | - | 0 | 0 | 0
O=C(c1ccc(F)cc1)C(CN1CCOCC1)c1ccccc1 (stereo not given) | ? | 0 | 5.2µM | 5.2µM | ? | ?
O=Cc1[nH]c2ccccc2c1N(C(=O)CCl)c1ccccc1 | 0 | 16.4µM | ? | 23.1µM | 0 | 0
COC(=O)c1c(C)cccc1C1CN=NC12Cc1ccccc1C2=O (stereo not given) | 0 | 0 | 0 | 0 | 20.6µM | 0
CC(C)Cc1ccc(S(=O)(=O)Nc2cccnc2)cc1 | 4.61µM | ? | 0 | ? | 0 | 0
Cc1cccc(C2=NN(c3ccc(Br)cc3)[C@@H](C(=O)N3CCOC3=O)[C@@H]2c2ccc(Cl)cc2)c1 | 8.2µM | 0 | ? | 0 | 0 | 0
CC1CCCCC1NC(=O)/C(C#N)=C/c1ccccc1F (stereo not given) | ? | ? | 15µM | 18µM | 0 | 0
CCCCn1c(SCc2ccc(C(=O)OC)o2)nc2cc(S(N)(=O)=O)ccc21 | 0 | ? | 0 | 0[9.24 µM] | ? | 18.4µM
COc1cc(S(=O)(=O)Nc2ccccc2C)ccc1Cl | 0 | 0 | 0 | 0 | 0 | 0
NCC1CCN(c2nc3ccccc3c3c2CCCC3)CC1 | ? | 0 | ? | ? | 15µM | 23µM
Oc1c(C(Nc2cccc(C(F)(F)F)c2)c2cccnc2)ccc2cccnc12 (stereo not given) | ? | 0 | ? | ? | 0 | 0
Cc1ccc(/C=C/C(=O)OCC(=O)N(C)c2c(N)n(Cc3ccccc3)c(=O)[nH]c2=O)o1 | - | 0 | - | 0 | 0 | 0
O=C(NCCN1CCN(c2ccccc2)CC1)c1cccn2c(=O)c3cc(Cl)ccc3nc12 | 0 | 0 | 4.1µM | 0 | 0 | 0
Cc1nnc(NC(=O)CSCc2cc(=O)c3cc(Cl)ccc3[nH]2)s1 | - | - | - | - | ? | 0
C/C(=N\NC(=O)c1c([N+](=O)[O-])c(C)nn1C)c1ccc(NC(=O)c2ccc(C)o2)cc1 | ? | 0 | 0 | 0 | 0 | 0

High-throughput results from PubChem.
